OPRM1-OPRD1 ag = OPRM1-OPRD1 heterodimerization agonism; cells, luminescence; activation, % at 9.3 µM; 340,000 tested, 0.3% active; in the data active = activation above about 18%;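 note: 0% = vehicle-treated cells and 100% = reference agonist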
MOR-DOR inv ag-1 = mu-delta opioid heterodimer inverse agonism | 340,000 tested, 0.21% active | P35372+P41143 | AID 504357 | inhibition, % at 9.3 µM | cell-based MOR-DOR heterodimer luminescence; in the data active = inhibition above about 22%, passing the limit was not always enough;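 note: 0% = cells with DMSO and 100% = wells without cells with DMSO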
HTR5A ag ctr = counter-screen for OPRM1-OPRD1 agonists: human HTR5A agonism; P47898; HTR5A agonist assay, luminescence, cell-based; activation, % at 9.3 µM; 340,000 tested, 0.61% active; AID 504692; in the data active = activation mostly above about 9.5%, no sharp cut-off; inactive = mostly below about 7.6%;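 note: 0% = cells with vehicle only and 100% = reference agonist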
Target sequence (P47898 whole entry, looked up): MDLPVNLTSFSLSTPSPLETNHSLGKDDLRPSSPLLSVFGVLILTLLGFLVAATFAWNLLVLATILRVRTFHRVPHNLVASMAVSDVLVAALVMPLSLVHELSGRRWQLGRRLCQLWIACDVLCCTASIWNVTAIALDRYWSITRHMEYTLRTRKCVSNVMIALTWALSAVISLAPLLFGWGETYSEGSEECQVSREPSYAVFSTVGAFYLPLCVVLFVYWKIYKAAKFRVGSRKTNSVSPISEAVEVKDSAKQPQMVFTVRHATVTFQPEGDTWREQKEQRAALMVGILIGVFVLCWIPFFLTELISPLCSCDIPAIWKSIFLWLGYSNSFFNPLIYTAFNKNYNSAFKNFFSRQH
HTR5A inv ctr = HTR5A inverse agonism, opioid heterodimer counter-screen. P47898. HTR5A cell line, luminescence. inhibition, % at 9.3 µM. 340,000 tested, 0.083% active; in the data active = inhibition mostly above about 23%, no sharp cut-off; inactive = mostly below about 18%;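 note: 0% = cells with DMSO and 100% = no-cell wells with DMSO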
MOR-DOR ag conf = confirmation of human OPRM1-OPRD1 heterodimerization agonists | activation, % at 9.3 µM | cells, MOR-DOR heterodimerization, luminescence complementation | 830 tested, 45% active | shares compounds with OPRM1-OPRD1 ag; in the data active = activation above about 18%;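 note: 0% = vehicle-treated cells and 100% = reference agonist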
HTR5A ag counter = counter-screen for OPRM1-OPRD1 agonists: human HTR5A agonism; AID 504905; 830 tested, 8% active; shares compounds with OPRM1-OPRD1 ag; HTR5A agonist counterscreen, cell luminescence; activation, % at 9.3 µM; in the data active = activation above about 17%;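 note: 0% = vehicle-treated cells and 100% = reference agonist response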
MOR-DOR inv conf = confirmation of human OPRM1-OPRD1 heterodimerization inverse agonists | inhibition, % at 9.3 µM | cells expressing OPRM1/OPRD1 heterodimer, luminescence | AID 504900 | shares compounds with MOR-DOR inv ag-1 | 580 tested, 20% active; in the data active = inhibition above about 32%;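 note: 0% = cells with DMSO and 100% = wells lacking cells with DMSO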
HTR5A inv ctr2 = HTR5A inverse agonism, opioid heterodimer counter-screen | HTR5A-expressing cells, luminescence | 580 tested, under 10 active | AID 504914 | shares compounds with MOR-DOR inv ag-1 | inhibition, % at 9.3 µM;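 note: 0% = cells with DMSO and 100% = no-cell wells with DMSO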
MOR-DOR inv ag-2 = inverse agonist of OPRM1-OPRD1 heterodimerization in HTR5A counter-screen. shares compounds with HTR5A inv ctr. U2OS counter-screen cells, complementation luminescence. inhibition, % at 9.3 µM. 190 tested, under 10 active. AID 504912;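 note: 0% = cells with DMSO and 100% = wells without cells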
HTR5A inv conf = HTR5A (human) inverse agonism, confirmation | shares compounds with HTR5A inv ctr | HTR5A-expressing cells, luminescence | inhibition, % at 9.3 µM | 190 tested, under 10 active;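 note: 0% = cells with DMSO and 100% = no cells with DMSO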
The depositor's hits bear a star; i = inactive; nt = no result shown. Hits are enriched below; roughly 1.1% of the tested compounds scored in any of these assays. Unless noted, the rule behind the calls is not given here.

SMILES	OPRM1-OPRD1 ag	MOR-DOR inv ag-1	HTR5A ag ctr	HTR5A inv ctr	MOR-DOR inv conf	HTR5A inv ctr2	others
O=C(CCc1ccccc1)OCC(=O)c1cccc([N+](=O)[O-])c1	-11	54*	0	50	31*	20
COc1ccc(CC2NCCC3(O)CCCCC23)cc1 (centres undefined)	0	2	-1	-29	nt	nt
N#CC(C#N)=C1C=CC=CN1/C(=C\c1ccccc1Cl)C(=O)c1ccccc1	-7	35*	2	23	18	16
COc1ccc(N2CCN(C(=O)CCCOc3cc(=O)n(C)c4ccccc34)CC2)cc1	-7	34*	-6	17	-1	-4
CCCN1CCN(S(=O)(=O)c2ccc3c(c2)CCC(=O)N3)CC1	1	-2	3	-8	nt	nt
O=C(CSc1nnc(-c2ccccc2Br)o1)N1CCOCC1	0	2	-9	25*	nt	nt	MOR-DOR inv ag-2=i;HTR5A inv conf=-64
O=S(=O)(Nc1cccc2cccnc12)c1ccccc1	-8	47*	-4	9	-33	12
O=C(CN(C(=O)CCC(=O)Nc1nccs1)c1cccc(C(F)(F)F)c1)NCC1CCCO1 (centres undefined)	-1	3	-1	3	nt	nt
O=C(NCc1ccc2c(c1)OCO2)c1nc(S(=O)(=O)Cc2ccccc2F)ncc1Cl	-6	32*	-1	4	9	-3
CC(Oc1ccccc1)C(=O)N=Nc1c(O)[nH]c2ccc([N+](=O)[O-])cc12 (centres undefined)	-6	45*	-4	10	17	-8
OCC1(Cc2ccc(Cl)cc2)CCN(CC2CC=CCC2)CC1 (centres undefined)	4	-22	-4	10	nt	nt
CC(C)N=C(NC#N)SCC(=O)NC(C)(C)C	-2	9	7	-3	nt	nt
Cc1ccc(NC(=S)NCC2CCN(C(C)c3ccccc3)C2)cc1 (centres undefined)	-1	4	2	-1	nt	nt
CCCCCCCCCCCCCCCC[N+](C)(C)CCN(Cc1ccc(OC)cc1)c1ncccn1	29*	-163	23	-32	nt	nt	MOR-DOR ag conf=35*;HTR5A ag counter=0
O=C1Nc2ccccc2Nc2ccccc21	-3	16	1	-3	nt	nt
O=C(NNC(=O)c1ccccc1F)C1=NN(c2ccccc2)C(=O)CC1	-2	11	0	-1	nt	nt
CCOc1ccc(NC(=O)NCCN2CCN(c3ccccc3F)CC2)cc1	-2	9	1	-3	nt	nt
CCOC(=O)C1=CNS(=O)(=O)NC1c1ccc(OC(C)=O)cc1 (centres undefined)	-3	17	0	0	nt	nt
COc1ccc(C(C)NCCC(c2ccc(OC(C)C)cc2)c2ccccc2OC)cc1 (centres undefined)	23*	-135	1	-5	nt	nt	MOR-DOR ag conf=37*;HTR5A ag counter=7
Cc1ccc(S(=O)(=O)Nc2cccc3cccnc23)cc1	-7	44*	-6	11	11	5
Cc1cccc2c1N(CCOc1ccccc1Cl)C(=O)C2=O	-6	34*	0	1	-1	-7
O=C(CN1C(=O)C2C3CCC(C3)C2C1=O)OCC(=O)c1ccccc1 (centres undefined)	-3	15	-2	3	nt	nt
O=C1c2ccccc2-c2c1nc1c([n+]2[O-])CCCC1	-16	93*	-10	18	22	1
O=C(CC1(O)C(=O)Nc2ccccc21)c1cccnc1 (centres undefined)	-9	52*	0	5	-41	-3
Cc1ccc(C(=O)CNc2ccc(C)cc2C)cc1	-5	26*	3	-6	1	20
SMILES	OPRM1-OPRD1 ag	MOR-DOR inv ag-1	HTR5A ag ctr	HTR5A inv ctr	MOR-DOR inv conf	HTR5A inv ctr2	others
CN(C(=O)CSc1nnc(-c2ccco2)n1Cc1ccccc1)C1CCS(=O)(=O)C1 (centres undefined)	-4	17	10	-28	nt	nt
CCCCC(=O)NC(=S)Nc1nnn(CCC)n1	-8	37*	-7	30	22	-7
CCN(CC)c1ccc(C(=C2C=CC(=[N+](CC)CC)C=C2)c2ccc(N(CC)CC)cc2)cc1	108*	-431	-20	50*	nt	nt	MOR-DOR ag conf=4;HTR5A ag counter=33*;MOR-DOR inv ag-2=-58;HTR5A inv conf=-122
Cc1ccc(NCN2C(=O)C(=O)c3ccccc32)nc1	-14	70*	-5	-13	59*	17
Cc1ccc(Nc2nc(N)nc(CN3CCCCCC3)n2)c(C)c1	-3	13	6	-13	nt	nt
O=C(CSc1nc2c([nH]c3ccccc32)c(=O)n1-c1ccccc1F)NCC1CCCO1 (centres undefined)	-12	63*	-18	60*	nt	nt
CCCc1cc(=O)n2nc(N3CCC(C(=O)Nc4c(F)c(F)c(F)c(F)c4F)CC3)sc2n1	-3	14	-2	-7	nt	nt
O=C1c2ccccc2-c2nnc(-c3ccc(F)cc3)cc21	-16	81*	-1	4	21	2
Cc1ccc(C2C(C(=O)c3cc4ccccc4o3)=C(O)C(=O)N2CCN2CCOCC2)o1 (centres undefined)	-7	42*	0	-5	-351	-19
O=C(COC(=O)CNS(=O)(=O)/C=C/c1ccccc1)Nc1cc(S(=O)(=O)N2CCCCC2)ccc1Cl	-2	12	3	-8	nt	nt
Cc1cc(C)nc(NNS(=O)(=O)c2ccc(Cl)cc2)n1	-10	45*	-3	13	19	7
O=C(COC(=O)c1ccc(Br)o1)c1ccc(S(=O)(=O)N2CCCCC2)cc1	-17	65*	-9	22	-88	-4
COc1ccc(C(=O)CC(=O)C(=O)Nc2ccccc2Cl)cc1	-1	3	1	-3	nt	nt
CC1CCN(C(=O)CN2C(=O)C(=O)c3ccccc32)CC1	-5	29*	0	1	13	5
CCCN(CCC)C(=O)CSc1nc2n[nH]c(C)c2c(=N)n1-c1ccc(OCC)cc1	0	1	3	-9	nt	nt
Nc1nonc1-n1nnc(C(=O)N/N=C/c2ccc(Br)cc2)c1-c1ccc2c(c1)OCO2	0	0	2	-23	nt	nt
Cc1c(C(=O)Nc2cc(F)ccc2F)sc2nc3n(c(=O)c12)CCCCC3	0	-1	-2	-13	nt	nt
NC(=O)c1ccc(N2CCN(S(=O)(=O)c3cccs3)CC2)c([N+](=O)[O-])c1	-2	8	5	-14	nt	nt
Cc1ccc(OCCN2C(=O)C(=O)c3cc(C)ccc32)cc1	-4	23	0	7	nt	nt
Cc1ccc(-c2n[nH]c(=S)n2C)cc1Cl	-6	33*	-7	19*	2	12
Cc1cc(C)n2nc(C(=O)Nc3cc(S(=O)(=O)N4CCCCC4)ccc3C)nc2n1	-1	4	-4	1	nt	nt
CCOC(=O)c1ccc(N2CCOCC2)c(NS(=O)(=O)c2ccc(F)cc2)c1	-2	14	-2	14	nt	nt
